Screening data: PubChem BioAssay, several laboratories
BoNT-F LC inh: inhibitors of Botulinum neurotoxin F light chain protease; Multiplex microsphere protease cleavage assay, flow cytometry; inhibition, % at 10 µM; 360,000 compounds, 0.22% hits; AID 588497; in the data active = inhibition above about 35%, passing the limit was not always enough; inconclusive = no clear call, values can overlap the other calls; also: plate controls were buffer without enzyme for full effect and enzyme alone for no effect
Mtb FBA inh: inhibitors of M. tuberculosis fructose-bisphosphate aldolase; purified M. tuberculosis FBA, fluorescence read-out; AID 588726; inhibition, % at 1 µM; P9WQA3; 360,000 compounds, 2.3% hits; in the data active = inhibition above about 27%;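 also: 0% = vehicle and 100% = reference inhibitor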
Anthrax LF prot: blocks Bacillus anthracis lethal factor protease. AID 588501. inhibition, % at 10 µM. 360,000 compounds, 0.12% hits. P15917. multiplex microsphere protease cleavage assay, LF; also: plate controls were buffer without enzyme for full effect and enzyme alone for no effect
Target sequence (P15917 whole entry, looked up): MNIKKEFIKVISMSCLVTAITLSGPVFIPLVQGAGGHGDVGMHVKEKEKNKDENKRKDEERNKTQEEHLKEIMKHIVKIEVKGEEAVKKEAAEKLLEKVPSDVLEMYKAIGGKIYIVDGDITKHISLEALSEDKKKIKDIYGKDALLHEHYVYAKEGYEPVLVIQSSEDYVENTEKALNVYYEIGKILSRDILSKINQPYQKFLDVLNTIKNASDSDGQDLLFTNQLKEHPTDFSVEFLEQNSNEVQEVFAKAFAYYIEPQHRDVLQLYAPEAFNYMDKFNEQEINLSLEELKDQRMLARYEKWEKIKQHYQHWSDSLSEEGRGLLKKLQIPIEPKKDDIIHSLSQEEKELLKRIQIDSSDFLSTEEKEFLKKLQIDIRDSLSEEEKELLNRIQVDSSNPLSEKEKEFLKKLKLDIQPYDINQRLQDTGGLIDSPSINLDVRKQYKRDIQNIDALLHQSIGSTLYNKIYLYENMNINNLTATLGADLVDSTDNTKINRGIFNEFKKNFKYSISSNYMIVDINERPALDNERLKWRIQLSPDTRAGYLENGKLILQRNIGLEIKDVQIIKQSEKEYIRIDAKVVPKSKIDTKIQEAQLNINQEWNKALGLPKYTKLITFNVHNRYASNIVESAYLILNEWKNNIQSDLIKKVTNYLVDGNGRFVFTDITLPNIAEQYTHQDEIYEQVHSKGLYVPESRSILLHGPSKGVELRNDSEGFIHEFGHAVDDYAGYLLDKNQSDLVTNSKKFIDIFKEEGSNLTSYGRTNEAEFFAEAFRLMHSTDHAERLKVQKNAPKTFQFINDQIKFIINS
BoNT-A LC inh2: blocks Botulinum neurotoxin A light chain protease | multiplex microsphere protease substrate cleavage, flow cytometry | AID 588499 | inhibition, % at 10 µM | 360,000 compounds, 0.17% hits; also: plate controls were buffer without enzyme for full effect and enzyme alone for no effect
Autofluor counter: counter-screen for toxin protease inhibitors: compound fluorescence | compound autofluorescence counterscreen, microsphere flow cytometry; hits give high values | fluorescence intensity (concentration not given with the values) | 360,000 compounds, 3.1% hits; in the data active = fluorescence intensity above about 16000; inconclusive = no clear call, values can overlap the other calls
GDH-TPI counter: counter-screen for M. tuberculosis FBA inhibitors: GDH-TPI coupled enzymes; GDH-TPI coupled enzyme counterscreen, NADH absorbance; AID 588335; 360,000 compounds, 1.2% hits; inhibition, % at 4.8 µM; in the data active = inhibition above about 30%;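 also: 0% = DMSO wells and 100% = wells lacking the enzyme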
An asterisk follows results filed as active; ? = inconclusive; + = active, no number. The list is not random: actives were taken first. Their share in the collection is about 6.7%. Rule as the data show it, unless noted: active = inhibition above about 30%; inconclusive = no clear call, values can overlap the other calls; inactive = below that.

SMILES	BoNT-F LC inh	Mtb FBA inh	Anthrax LF prot	BoNT-A LC inh2	Autofluor counter	GDH-TPI counter
Cc1ccc(/C=C/C(=O)OCC(=O)N(CC(C)C)c2c(N)n(Cc3ccccc3)c(=O)[nH]c2=O)o1	?	0	-6	-5	?	42*
NC(=O)c1ccc(NC(=O)Nc2ccc3c(c2)OCO3)cc1	-16	-1	7	-1	6045	2
O=C(NCc1ccc2c(c1)OCO2)c1nn(-c2ccccc2)c(=O)c2ccccc12	-8	2	-9	?	21677*	-10
O=C(NCc1n[nH]c(=S)n1-c1ccccc1)c1ccco1	10	0	-8	9	19724*	-5
CC(=O)/C(=N\Nc1ccccc1)Sc1cccc2cccnc12	-18	-2	-8	-2	7089	16
CN(C)c1nc(Oc2ccc(=O)[nH]n2)nc(N2CCOCC2)n1	7	5	-7	1	2410	1
COc1ccc(N(C)C(=O)c2cc3c(s2)-c2ccccc2OC3)c(OC)c1	-5	4	-1	-1	4335	30
Cc1cc(/C=C2\C(=N)N3N=C(CC(=O)N4CCOCC4)SC3=NC2=O)c(C)n1-c1ccccc1	1	1	-2	0	5029	34*
O=C1c2cccc3cccc(c23)C(=O)N1/N=C/c1ccc(O)cc1O	-2	-6	-2	1	2458	47*
COc1ccc(S(=O)(=O)O/N=C2\CCSc3ccc(C)cc32)cc1	-9	2	-1	-7	21946*	-8
Cn1c(-c2ccc3c(c2)OCO3)cnc1NCc1ccc(Cl)cc1	-4	8	-11	-2	21164*	-3
Cn1c2ccccc2c2cc(/C=N/NC(=O)c3ccccc3F)ccc21	-6	12	-1	-7	5473	47*
Cc1c(NC(=O)C(C)n2cc([N+](=O)[O-])cn2)c(=O)n(-c2ccccc2)n1C (stereo not drawn)	-8	1	-6	0	3754	0
CCN(Cc1ccccc1)C(=O)c1c[nH]c2ccc(S(=O)(=O)N(C)CCC#N)cc2c1=O	-2	26	-1	0	2455	14
CC(C)CN1C(=O)c2ccc(NC(=O)c3cccs3)cc2C1=O	-1	18	0	?	24092*	16
O=C(O)c1cc(-c2cccs2)nc2cc3c(cc12)OCCO3	-7	+	-6	0	5825	9
Cc1ccc(CN2CCN(Cc3cnc(C)s3)CC2CCO)o1 (stereo not drawn)	-4	0	0	0	2642	7
CCOc1ccc(OCCC(=O)Nc2ccc3c(c2)OCO3)cc1	2	3	6	0	3959	9
CCOC(=O)N1CCN(S(=O)(=O)c2ccc(F)c(C(=O)Nc3cc(C)cc(C)c3)c2)CC1	3	-3	-3	2	22579*	4
Cn1c(Cc2cccs2)nnc1SCC(=O)N1CCCc2ccccc21	-15	2	0	1	4080	6
CNC(=O)/C(C#N)=C\c1ccc(CNS(=O)(=O)c2ccc(Cl)cc2)o1	9	-2	4	-1	3250	12
CS(=O)(=O)NCCCNc1ccc(C(F)(F)F)cc1[N+](=O)[O-]	0	-11	-4	-1	4421	7
CCn1c(CNC(=O)Cc2ccc(OC)cc2)n[nH]c1=S	-10	3	-6	-1	4349	-3
CN(Cc1ccon1)C(=O)c1ccc2nc(Cc3cccc(Cl)c3)oc2c1	-4	-2	-1	1	4433	-1
CCOC(=O)c1ccc(N=C(c2ccccc2)c2c(O)n(C)c(=O)n(C)c2=O)cc1	?	0	31*	-3	3761	3
SMILES	BoNT-F LC inh	Mtb FBA inh	Anthrax LF prot	BoNT-A LC inh2	Autofluor counter	GDH-TPI counter
COc1ccccc1Oc1coc2c(CN(C)C)c(O)ccc2c1=O	6	114*	-4	-1	3106	25
COC(=O)CNC(=O)Cn1c(=O)n(Cc2ccc(F)cc2)c(=O)c2sccc21	-26	6	12	4	3068	11
CC(C)C(=O)Nc1cccc(-c2cnc3ccccc3n2)c1	0	-3	-1	2	20196*	14
COc1ccccc1NC(=O)Nc1cnccn1	-4	3	0	0	2659	5
COc1cc(C(C#N)N2CCOCC2)ccc1O (stereo not drawn)	-6	4	6	-3	11379	37*
CCN(CC)C(=O)Cn1cc(C(=O)C(=O)NCC2COc3ccccc3O2)c2ccccc21 (stereo not drawn)	0	-4	1	0	4333	13
COC(=O)c1ccccc1NC(=O)NCC1CCCO1 (stereo not drawn)	-1	6	-2	0	22874*	5
Cn1c(CCNC(=O)c2cccs2)nnc1SCC(=O)N1CCN(c2ccccc2)CC1	1	-2	0	?	23569*	6
O=C(N/N=C/c1ccco1)c1cccc(NC(=O)c2ccccc2Cl)c1	14	-1	-7	1	3655	32*
N#C/C(=C\c1ccc(Cl)cc1)c1nc2ncccc2[nH]1	-8	22	-4	1	3638	39*
CCOCCC(=O)Nc1ccc2c(c1)c(=O)n(C)n2C/C=C/c1ccccc1	-3	113*	-3	0	3463	4
CC(=O)Nc1ccc(NC(=O)c2c(-c3ccccc3Cl)noc2C)cc1	-18	0	-3	0	4007	-7
O=C1CSc2ccc(C(=O)NCCC3=CCCCC3)cc2N1	2	0	-1	?	23017*	10
COc1ccc(CCNC(=O)Cn2nnc(C(=O)Nc3ccc(Br)cc3)c2N)cc1OC	6	1	-2	1	5844	-3
Cc1nn(Cc2ccccc2)c(C)c1NC(=O)c1cc(-c2cccs2)on1	0	-1	-3	0	16449*	5
CCOc1ccccc1C1C(C#N)=C(N)Oc2cc(N)ccc21 (stereo not drawn)	0	4	-7	3	21823*	9
O=C(Nc1c(Cl)ccc2nsnc12)c1ccc([N+](=O)[O-])o1	-2	2	-5	0	4447	24
C#CCOC(=O)c1ccccc1C(=O)N(CC)CC	-7	4	0	?	17452*	12
COC(=O)/C(=N/Nc1ccccc1)N1CCCc2ccccc21	-6	-2	-2	0	7516	34*
CCN(CC)C(=O)C1CCCN(Cc2ccccc2C(F)(F)F)C1 (stereo not drawn)	0	2	-2	0	23390*	6
CCn1c(SCC(=O)NCc2ccco2)nnc1-c1cccs1	6	3	-7	?	19582*	-9
CC(=O)Nc1ccc(N/C=C/C(=O)C(C)(C)C)cc1	-6	2	-3	-1	11112	42*
